Measurements published in the supplement of paper PMC5940239.

Test system: Madurella mycetomatis MM55
Experiment: percent growth relative to solvent control; higher = less inhibition, active = 20 or less
Settings: 100 µM; 7 days

Structure (SMILES)	percent growth
Cc1cc(C)c2cc(C(=O)NC3CCCCCCC3)[nH]c2c1	2.52% (active)
CN1CCC(NCc2cccc(-c3ccc(S(=O)(=O)NCc4ccccc4)cc3)c2)CC1	3.47% (active)
CCOc1ccc2cc(-c3nn(CC4CCN(C)CC4)c4ncnc(N)c34)ccc2c1	-3.52% (active)
CNc1nnc(Sc2cnn(-c3ccccc3)c(=O)c2Cl)s1	-0.261% (active)
Cc1cc(OCC(=O)NCc2ccccc2)c2cc(Br)ccc2n1	15.1% (active)
CC(Oc1ccccc1)C(=O)Nc1nc(-c2ccccn2)cs1 (stereo not drawn)	1.36% (active)
CN1CCC(c2cc(-c3ccncc3)c(-c3ccc(F)cc3)[nH]2)CC1	1.72% (active)
N=C(N)c1ccc(-c2cc(-c3ccccc3)on2)cc1	-0.237% (active)
C[C@H](c1ccc2c(c1)CCCC2)N(C)c1ncc2c(N)nc(N)nc2n1	-2.94% (active)
O=C(Nc1ccc(N2CCNCC2)nc1)c1oc(-c2ccccc2)nc1C(F)(F)F	-3.61% (active)
CC1=Nc2ccc(Cl)cc2C(O)(c2ccc(C)cc2)N1CCN1CCCCC1 (stereo not drawn)	2.85% (active)
CC(C)(C)n1nc(Cc2ccc(F)c(Cl)c2)c2c(N)ncnc21	1.18% (active)
NCC(c1cccs1)S(=O)(=O)c1ccccc1 (stereo not drawn)	1.47% (active)
c1ccc(-c2cc(N3CCCCC3)c3ccccc3n2)nc1	0.766% (active)
CC[P](CC)(CC)=[Au][S][C@H]1O[C@@H](COC(C)=O)[C@H](OC(C)=O)[C@@H](OC(C)=O)[C@@H]1OC(C)=O	3.51% (active)
CCCCOC(=O)Nc1cc2nc(C3CCCCC3)[nH]c2cc1N1CCCC1	7.67% (active)
Cc1cnc(N2CCN[C@@H](Cc3ccccc3)C2)nc1Oc1ccc(-n2ccnc2)cc1	3.67% (active)
Cc1[nH]c2ccccc2c1C(c1cccs1)N1CCN(C)CC1 (stereo not drawn)	4.92% (active)
COc1cc2ncnc(NC3CCN(Cc4ccccc4)CC3)c2cc1OC	-1.64% (active)

Structure (SMILES)	percent growth
c1ccc(Oc2ccc(-c3cc(N4CCNCC4)[nH]n3)cc2)cc1	0.718% (active)
COc1ccc(-c2cc(NC(=O)c3ccc(F)cc3Cl)ccc2OC)cc1	19.5% (active)
COc1ccc(-c2cnc3cnc(-c4cccc(OC(C)C)c4)cn23)cc1	6.18% (active)
CC(C)(C)C1CCC(CC2=C(O)C(=O)c3ccccc3C2=O)CC1 (stereo not drawn)	-0.835% (active)
COc1cccc(-c2cc3c(Nc4cccnc4)nccc3[nH]2)c1	2.45% (active)
Cc1ccc2nc(Cl)c(CNCc3cccs3)cc2c1	-0.463% (active)
c1ccc(C[C@@H]2CN(c3nccc(Oc4ccc(-n5ccnc5)cc4)n3)CCN2)cc1	-0.802% (active)
COc1ccc(OC)c(NCc2ccc3nc(N)nc(N)c3c2Cl)c1	-0.467% (active)
CN1CCCC1CCO[C@](C)(c1ccccc1)c1ccc(Cl)cc1 (stereo partly drawn)	-0.386% (active)
Cc1nn(C(=O)Nc2cccc(C(F)(F)F)c2)c(C)c1Sc1ncccn1	1.34% (active)
COc1cccc(-n2nnnc2S(=O)(=O)Cc2ccccc2)c1	1.14% (active)
CN1CCN(c2nccc3[nH]c(-c4cccc(F)c4)cc23)CC1	3.26% (active)
COc1ccc(-c2cnc3ccc(N4CCCC4)nn23)cc1OC	0.205% (active)
O=C1COCc2ccc(Br)cc2N1Cc1ccc(C(F)(F)F)cc1	9.1% (active)
Cc1cc(C)n(-c2ccc(NC(=O)C3CCN(Cc4cnc(C)s4)CC3)cc2)n1	1.64% (active)
CCCn1nnc(NC(=O)COc2ccc(C3CCCCC3)cc2)n1	2.18% (active)
c1cncc(NCc2ccc(-c3cc4ccncc4cc3OC3CCNCC3)s2)c1	-3.08% (active)
O=C([C@@H](c1ccc(Cl)cc1)c1cccnc1)N1CCN(c2ccc(C(F)(F)F)cc2)CC1	4.17% (active)
CCCCCCCCCCCCCCCCOP(=O)([O-])OCC[N+](C)(C)C	-0.857% (active)
